As usually defined, the AC50 is the concentration at which the activity in the assay is half-maximal.

Active and inactive are the calls of the source. How the source made its calls: active means hit-call score of the fitted dose curve at least 0.9, where 1 is the maximum; inactive means score below 0.9.

For this test, the target named is human Opioid Receptor mu (MOP) Agonism, OPRM1 (gene 4988) (UniProt P35372). Put plainly: ERF_FR_GPCR_hOPRM1: Eurofins (ERF) G Protein-Coupled Receptor (GPCR) Radioligand Binding LeadHunter Assay for human Opioid Receptor mu (MOP) Agonism. Here is the method: ERF_FR_GPCR_hOPRM1 is a biochemical, single-readout assay that uses extracted gene-proteins in a cell-free assay. Measurements were taken 2 hour after chemical dosing in a 96-well plate. See mu (MOP) Human Opioid GPCR Binding (Agonist Radioligand) Assay, Cerep.ERF_FR_GPCR_hOPRM1 is an assay component calculated from the ERF_FR_GPCR_hOPRM1 assay. It is designed to measure radioligand binding using a type of binding reporter as detected by scintillation counting with radiometry technology.Data from the assay component ERF_FR_GPCR_hOPRM1 was analyzed at the assay endpoint, ERF_FR_GPCR_hOPRM1, in the positive analysis fitting direction relative to DMSO as the negative control and baseline of activity. Using a type of binding reporter, gain-of-signal activity can be used to understand changes in binding as they relate to gene OPRM1. To generalize the intended target to other relatable targets, this assay endpoint is annotated to the gpcr intended target family, where the subfamily is opioid.
Sequence of human Opioid Receptor mu (MOP) Agonism, OPRM1 (gene 4988) (P35372 whole entry, looked up): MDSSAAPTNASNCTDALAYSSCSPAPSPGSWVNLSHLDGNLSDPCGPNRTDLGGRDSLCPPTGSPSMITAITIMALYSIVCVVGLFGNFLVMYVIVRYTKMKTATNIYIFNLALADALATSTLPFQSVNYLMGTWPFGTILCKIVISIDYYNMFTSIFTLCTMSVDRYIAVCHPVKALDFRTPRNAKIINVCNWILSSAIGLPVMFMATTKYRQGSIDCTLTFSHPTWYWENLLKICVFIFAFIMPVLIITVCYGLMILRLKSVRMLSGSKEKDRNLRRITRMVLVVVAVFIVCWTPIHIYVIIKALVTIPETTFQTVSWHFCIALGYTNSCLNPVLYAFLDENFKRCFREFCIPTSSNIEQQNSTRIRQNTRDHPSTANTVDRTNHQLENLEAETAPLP
Human cells are incubated for 60 minutes at room temprature with [3H]DAMGO ligand (0.1 nM) and DAMGO as control inhibitor. Test Sample Requirements: Minimum for 1) Screen: 60 ul of 10 mM stock -OR- 1 mg (pre-weighed) for 10 uM final testing. 2) Dose Response: 90 ul of 10 mM stock -OR- 1 mg (pre-weighed) for a top concentration at 10 uM.
Take `O=C(/C=C/c1ccc(O)cc1)CC(=O)/C=C/c1ccc(O)cc1`: the half-maximal activity concentration (AC50) was 0.419 µM (active).

Source of the values: PubChem BioAssay AID2284192 (EPA ToxCast).
